S1P1 ag – activates the human S1P1 receptor; 16,000 compounds, 1.5% hits; S1P1 agonist cell-based reporter assay; activation, % at 4.5 µM; AID 1044; in the data active means activation above about 80%
Target sequence (P21453 whole entry, looked up): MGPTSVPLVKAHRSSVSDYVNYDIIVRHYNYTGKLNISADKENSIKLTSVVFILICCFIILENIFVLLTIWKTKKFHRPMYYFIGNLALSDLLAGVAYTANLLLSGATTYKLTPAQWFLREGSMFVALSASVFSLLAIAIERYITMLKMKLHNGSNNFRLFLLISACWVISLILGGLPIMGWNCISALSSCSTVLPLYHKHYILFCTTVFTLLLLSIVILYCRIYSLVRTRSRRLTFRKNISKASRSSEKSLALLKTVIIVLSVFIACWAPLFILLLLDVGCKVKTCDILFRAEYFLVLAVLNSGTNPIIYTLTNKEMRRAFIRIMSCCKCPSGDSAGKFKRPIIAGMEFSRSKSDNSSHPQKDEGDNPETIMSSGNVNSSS
OPRK1 antag MB – blocks the human kappa opioid receptor, Maybridge compounds | inhibition, % at 9 µM | 16,000 compounds, 0.4% hits | AID 652031 | OPRK1 cells, antagonist mode, fluorescence readout; in the data active means inhibition above about 50%
TLR4-MyD88 inh – blocks binding of human TLR4 to MyD88; Cell-based TLR4-MyD88 binding inhibition assay; O00206; 16,000 compounds, 0.06% hits; inhibition, % at 10 µM; in the data active means inhibition above about 45%
Starred values were filed as active, the others as inactive; / = no result shown. Only some compounds are listed: those with a hit (about 2% of all), similar ones and a draw of the others.

SMILES	S1P1 ag	OPRK1 antag MB	TLR4-MyD88 inh
COc1ccc(N=Nc2ccc(OC)c(OC)c2)cc1OC	92.7*	-4.5	-5.2
N#CCCNc1ccc(N=Nc2ccc(Cl)cc2)cc1	103.8*	22.7	13.8
CCCN(CCC)S(=O)(=O)c1ccc(C(=O)SCC(=O)OCC)cc1	2.1	-2.7	-6.2
CCN1CCCC1CNC(=O)NC(=O)c1ccc([N+](=O)[O-])cc1 (centres undefined)	85.4*	6.3	9.4
Oc1[nH]c2ccccc2c1N=Nc1nnc(-c2ccccc2)c(-c2ccccc2)n1	96.2*	-5.2	-2.9
N#Cc1nc(=O)n(-c2ccc(OC(F)(F)F)cc2)c(N)c1N=Cc1ccc(C(F)(F)F)cc1	105.7*	16.1	-3.5
CCOC(=O)C1CCN(Cc2cccc(NC(=O)c3cc(C)on3)c2)CC1	-0.1	20.6	/
CC1CN=C(NC2CCCCC2)S1 (centres undefined)	0.7	8.4	-21.1
O=C(CSc1ccc(C(F)(F)F)cn1)Nc1cccc2nsnc12	0.1	-7.6	1.1
COC(=O)C1=C(C)NC(C)=C(C(=O)OC)C1c1ccsc1	-13.2	-7.9	6.1
N/C(=N\OC(=O)c1csc([N+](=O)[O-])c1)c1cccc(C(F)(F)F)c1	44.7	0.7	/
COc1ccc(/C=C/c2nc3ccccc3s2)cc1OC	85.3*	13.8	0.2
Cn1cc(S(=O)(=O)NCc2ccc3c(c2)OCO3)c(C(F)(F)F)n1	11.9	3.2	8.8
Cc1nc(C(=O)NCc2cc(F)cc3c2OCOC3)sc1-c1ccc2c(c1)CCO2	5.5	-17.6	9.6
CCOC(=O)c1c(C)oc(C)c1S(=O)(=O)Nc1ccc(Cl)cc1	-8.8	-5.8	1.1
C=CCNC(=S)NNC(=O)CSc1ccccc1[N+](=O)[O-]	9.2	-25.0	0.3
Cc1n[nH]c(C)c1Sc1nnc(C(F)(F)F)n1C	-6.7	-0.3	-3.6
Clc1ccc(-c2ccon2)c(Cl)c1	-3.5	-2.0	3.5
Brc1ccc(-n2cccc2)nc1	85.5*	-6.6	2.3
N#C/C(N=Cc1ccc(Cl)cc1)=C(\C#N)NC(=O)Nc1ccc(OC(F)(F)F)cc1	100.5*	23.2	4.7
CN1CCN(c2c3c(c(C#N)c4nc5ccccc5n24)CCC3)CC1	-8.7	-9.5	-9.5
Cc1cc(=O)[nH]c(/N=C(\N)Nc2ccc(Cl)c(Cl)c2)n1	8.5	-6.9	0.9
CC1(C)CC2(CCCCC2)C(=O)O1	-9.9	2.8	3.8
N#CC(CO)Cc1cc([N+](=O)[O-])ccc1N1CCOCC1 (centres undefined)	2.5	-3.8	-4.5
Cn1nc(C(C)(C)C)cc1C(=O)NCc1ccc2c(c1)OCO2	84.2*	-20.6	3.3
SMILES	S1P1 ag	OPRK1 antag MB	TLR4-MyD88 inh
CN(CCc1ccccn1)C(=O)c1nccnc1C(=O)O	94.5*	6.4	13.5
NNC(=O)c1ccccc1-n1cccc1	3.0	-8.4	4.8
CC(=O)Nc1ccccc1-c1nnc(-c2ccc(C(C)(C)C)cc2)o1	103.8*	4.3	-0.3
O=C1CCN=C(N(C(=O)c2ccco2)c2ccc(F)c(Cl)c2)S1	-0.9	-2.3	-1.8
CCSC(SCC)[C@@H](O)[C@H](O)[C@H](O)[C@@H](O)CO	6.9	-1.7	4.1
Nc1ncnc(SCc2nc(-c3ccc(OC(F)(F)F)cc3)no2)n1	3.6	-3.7	1.1
N#Cc1c2ccccc2cn1Cc1cccc(Cl)c1	92.7*	4.6	/
O=[N+]([O-])c1ccc(N/N=C/c2ccc(-c3cccs3)s2)nc1	70.8	79.1*	17.1
Cc1nn(C)c(NCc2cccs2)c1[N+](=O)[O-]	11.9	-0.6	0.6
O=[N+]([O-])c1ccc(SC2=NCCS2)c([N+](=O)[O-])c1	113.3*	24.1	-18.9
O=C(O)c1ccc(-c2ccsc2)cc1	-11.7	11.4	-1.3
CN(C)/C=C/C=c1/c(=O)c2cccc3cccc1c32	102.0*	31.6	6.3
CSCCn1c(-c2ccccc2)cc(C(=O)Nc2ccc(Cl)cc2)c1C	18.1	-8.4	7.6
Cc1c(-c2nc(-c3ccc([N+](=O)[O-])o3)no2)n(C)oc1=O	-10.7	3.9	1.5
CC(C)(C)c1cc(C(=O)NCc2ccc(C#N)cc2)n(Cc2ccccc2)n1	5.1	1.6	-6.7
Cc1c(C#N)c(Sc2ccccc2N)nc2ccccc12	-6.0	-9.5	-4.0
CC(C)(C)c1ccc(NC(=O)CN2CCOCC2)c(NC(=O)c2ccco2)c1	-21.0	-0.8	0.7
O=S(=O)(c1cc(Br)c(Cl)s1)N1C=CC(C(F)(F)F)=NCC1	-1.8	-27.3	-4.3
N#C/C(=N\Nc1cccc(C(F)(F)F)c1)C(=O)c1csc(-c2cccnc2)n1	72.6	11.8	-3.6
CCOC(=O)c1sc2nc(SCc3ccccc3)nc(-c3ccccc3)c2c1N	15.9	-17.2	5.7
Nc1c(C(=O)c2ccccc2)sc2nsc(SCCN3CCCC3)c12	71.8	76.3*	14.4
COc1ccc(/C(C)=N/O)cc1CN1CCCC1	-4.9	8.0	0.9
Brc1ccc(-c2csc(/C=C/C=C/N3CCOCC3)n2)cc1	-15.3	4.6	2.2
O=[N+]([O-])c1cc(C(F)(F)F)cc([N+](=O)[O-])c1N1CCSCC1	98.8*	-18.0	5.8
COC(=O)c1sc2ccccc2c1OC(=O)c1cccs1	23.0	-6.9	-3.2
SMILES	S1P1 ag	OPRK1 antag MB	TLR4-MyD88 inh
S=C(NNc1c(Cl)cncc1Cl)Nc1ccc(Cl)cc1Cl	118.5*	62.3*	-6.4
NC(=O)CNC(=O)c1cccc(Cl)c1	-22.3	-0.4	-5.8
C=C1C[C@]23CC1(O)CC[C@H]2[C@@]12C=C[C@H](O)C(C)(C(=O)O1)[C@H]2[C@@H]3C(=O)O	3.6	15.0	-2.0
Cc1ccc(S(=O)(=O)NC(=O)N(C)CCc2ccccn2)cc1	3.6	11.5	4.5
CCOC(=O)C1CCN(Cc2cccc(NC(=O)c3cccs3)c2)CC1	1.4	50.2*	-3.2
O=S(=O)(Nc1ccc(F)c(Cl)c1)c1cc(Br)c(Br)s1	89.7*	-20.6	-15.2
CC1CN(C(=O)CC#N)CC(C)O1 (centres undefined)	-7.1	-3.8	-6.7
S=C(NCC1CCCO1)N/N=C/c1ccc(Cl)cc1 (centres undefined)	-16.0	-18.6	-4.1
O=S(=O)(NCCSCc1csc2ccc(Cl)cc12)c1ccc(Cl)cc1	90.0*	-22.6	16.0
O=S(=O)(NCc1csc2ccc(Cl)cc12)c1ccc(C(F)(F)F)cc1	-4.9	-1.7	5.3
O=[N+]([O-])c1ccc(-c2ccc(/C=N/NC(=S)NCC3CCCO3)o2)cc1 (centres undefined)	29.9	31.0	50.1*
CN(C)c1ccc(C=Nc2ccc3c(c2)OCO3)cc1	-0.5	3.1	-6.6
CCOC(=O)/C(C#N)=C/Nc1ccncc1	-5.7	19.2	4.8
Cc1cc(NS(=O)(=O)c2ccc(C(F)(F)F)cc2Cl)no1	-15.2	11.3	0.7
CSC(=NC#N)N1CCN(c2c([N+](=O)[O-])cc(C(F)(F)F)cc2[N+](=O)[O-])CC1	6.5	-10.4	-3.1
CCOC(=O)c1cn[nH]c1NC(=S)Nc1cccc(C(F)(F)F)c1	40.8	83.2*	20.8
CN(C)C(=O)c1cc(-c2ccccc2)c(C(F)(F)F)s1	35.3	4.4	4.1
CN1C(=O)c2cccc3cccc(c23)S12OC(=O)c1ccccc12 (centres undefined)	-3.3	1.0	6.3
CC1COC(c2cccc([N+](=O)[O-])c2)N1 (centres undefined)	10.8	56.1*	-0.2
Cc1nc(CO/N=C(/N)c2ccc(C(F)(F)F)cc2)cs1	-6.2	-2.7	-1.9
NS(=O)(=O)c1cc([N+](=O)[O-])c(N2CCCCC2)s1	15.7	-15.2	10.8
Cn1nc(-c2ccccc2)c(O)c(N=Nc2ccccc2)c1=O	3.8	-2.7	-25.7
COc1cc(Br)cc(C=NCCSCc2ccccc2Cl)c1O	-8.5	20.7	-12.3
COC(=O)C(=NNc1ccc(-n2nc(C)cc2C)cc1)C(=O)OC	34.5	6.1	-7.9
O=[N+]([O-])c1cc(C2SCCS2)ccc1Sc1ccc(Cl)cc1	20.5	9.7	6.3
CN(C)c1ccc(/C=C/c2ccccc2)cc1	5.6	4.7	-14.6
O=C(Oc1cccc2c1C(=O)C=CC2=O)c1ccccc1	102.0*	-0.8	-4.1

Bioassay records from PubChem.
